Experimental data reported in the supplement of paper PMC10849652.
Targets with a hit are over-represented here; the source holds about 7,900 in all. About 0.6% of all pairs of compound and target were hits. Values without a mark were called inactive.

How the values were obtained:
Experiment in all cases: log2 fold change, soluble protein after heating vs DMSO (PISA); higher = thermal stabilisation; K562 cells, 10 uM, 30 min; active = over 0.2 and 3.5 SD of the protein, either way, in both replicates (recomputed)
[1] = compound: CS(=O)(=O)c1ccc(-c2cnc(N)c(C(=O)Nc3ccccc3)n2)cc1
Outline: (§1)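 K562 cells at 2×10^6 cells/mL were exposed to 10 μM compound for 30 min, then aliquots were heated for 3 min across 48°C-58°C, pooled, and extracted in PBS containing 0.5% NP-40 at 4°C. The supernatant after 21,000xg for 90 min was taken as soluble protein and measured by TMTpro 16plex LC-MS/MS with channel sums equalised. Thermal stability is reported relative to control samples, with values from duplicates. Fold changes are given on a log2 scale.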

crizotinib = compound: C[C@@H](Oc1cc(-c2cnn(C3CCNCC3)c2)cnc1N)c1c(Cl)ccc(F)c1Cl [crizotinib]
Outline: as §1

[2] = compound: C[C@@H]1COCCN1C2=NC(=NC(=C2)C3(CC3)S(=O)(=O)C)C4=C5C=CNC5=CC=C4
Outline: as §1

[3] = compound: C[C@H](C1=CC=C(C=C1)C(=O)NC2=C3C=CNC3=NC=C2)N
Outline: as §1

duvelisib = compound: C[C@H](Nc1ncnc2nc[nH]c12)c1cc2cccc(Cl)c2c(=O)n1-c1ccccc1 [duvelisib]
Outline: as §1

gandotinib = compound: Cc1cc(Nc2cc(CN3CCOCC3)c3nc(C)c(Cc4ccc(Cl)cc4F)n3n2)n[nH]1 [gandotinib]
Outline: as §1

tozasertib = compound: Cc1cc(Nc2cc(N3CCN(C)CC3)nc(Sc3ccc(NC(=O)C4CC4)cc3)n2)n[nH]1 [tozasertib]
Outline: as §1

[4] = compound: Cc1cc(SCc2sc(-c3ccc(C(F)(F)F)cc3)nc2C)ccc1OCC(=O)O
Outline: as §1

doramapimod = compound: Cc1ccc(-n2nc(C(C)(C)C)cc2NC(=O)Nc2ccc(OCCN3CCOCC3)c3ccccc23)cc1 [doramapimod]
Outline: as §1

ispinesib = compound: Cc1ccc(C(=O)N(CCCN)[C@@H](c2nc3cc(Cl)ccc3c(=O)n2Cc2ccccc2)C(C)C)cc1 [ispinesib]
Outline: as §1

bafetinib = compound: Cc1ccc(NC(=O)c2ccc(CN3CC[C@H](N(C)C)C3)c(C(F)(F)F)c2)cc1Nc1nccc(-c2cncnc2)n1 [bafetinib]
Outline: as §1

[5] = compound: Cc1cccc(CC(=O)N2CCc3c2ccc(-c2cn(C)c4ncnc(N)c24)c3F)n1
Outline: as §1

nilotinib = compound: Cc1cn(-c2cc(NC(=O)c3ccc(C)c(Nc4nccc(-c5cccnc5)n4)c3)cc(C(F)(F)F)c2)cn1 [nilotinib]
Outline: as §1

[6] = compound: Cc1nc(Nc2n[nH]c3c2CN(C(=O)N[C@H](CN(C)C)c2ccccc2)C3(C)C)c2sccc2n1
Outline: as §1

dasatinib = compound: Cc1nc(Nc2ncc(C(=O)Nc3c(C)cccc3Cl)s2)cc(N2CCN(CCO)CC2)n1 [dasatinib]
Outline: as §1

[7] = compound: Cc1ncc(-c2ccnc(Nc3ccc(S(C)(=O)=O)cc3)n2)n1C(C)C
Outline: as §1

[8] = compound: Cn1cc(-c2ccc3c(c2)CCN3C(=O)Cc2cccc(C(F)(F)F)c2)c2c(N)ncnc21
Outline: as §1

[9] = compound: Cn1cc(-c2ccc3nnc(C(F)(F)c4ccc5ncccc5c4)n3n2)cn1
Outline: as §1

tipifarnib = compound: Cn1cncc1[C@@](N)(c1ccc(Cl)cc1)c1ccc2c(c1)c(-c1cccc(Cl)c1)cc(=O)n2C [tipifarnib]
Outline: as §1

mubritinib = compound: FC(F)(F)c1ccc(/C=C/c2nc(COc3ccc(CCCCn4ccnn4)cc3)co2)cc1 [mubritinib]
Outline: as §1

Chain of UniProt Q00013 (Q00013 whole entry, looked up): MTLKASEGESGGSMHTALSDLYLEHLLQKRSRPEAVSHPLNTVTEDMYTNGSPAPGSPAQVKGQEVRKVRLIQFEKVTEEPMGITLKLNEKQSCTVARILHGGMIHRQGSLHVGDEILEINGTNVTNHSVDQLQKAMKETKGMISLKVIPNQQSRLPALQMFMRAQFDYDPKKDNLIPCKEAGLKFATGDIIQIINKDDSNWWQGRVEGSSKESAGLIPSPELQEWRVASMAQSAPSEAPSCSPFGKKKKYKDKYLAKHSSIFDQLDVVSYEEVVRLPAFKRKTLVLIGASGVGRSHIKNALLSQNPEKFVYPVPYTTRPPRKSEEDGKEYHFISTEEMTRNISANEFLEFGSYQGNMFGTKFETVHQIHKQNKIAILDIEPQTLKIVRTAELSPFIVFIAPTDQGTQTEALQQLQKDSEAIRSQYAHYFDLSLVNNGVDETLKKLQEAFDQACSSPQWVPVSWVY
Chain of UniProt P03905 (P03905 whole entry, looked up): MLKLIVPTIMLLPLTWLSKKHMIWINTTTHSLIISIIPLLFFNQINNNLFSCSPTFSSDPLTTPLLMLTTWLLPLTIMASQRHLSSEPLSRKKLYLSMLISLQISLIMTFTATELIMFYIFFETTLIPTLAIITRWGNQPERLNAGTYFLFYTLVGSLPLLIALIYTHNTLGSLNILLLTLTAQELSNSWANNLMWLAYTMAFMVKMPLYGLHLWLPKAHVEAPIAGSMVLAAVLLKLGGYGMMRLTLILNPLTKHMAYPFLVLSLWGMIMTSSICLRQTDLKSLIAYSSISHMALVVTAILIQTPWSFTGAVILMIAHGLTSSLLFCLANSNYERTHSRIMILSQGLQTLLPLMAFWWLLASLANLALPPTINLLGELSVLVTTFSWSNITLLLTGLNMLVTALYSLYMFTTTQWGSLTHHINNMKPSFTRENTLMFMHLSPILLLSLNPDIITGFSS
Chain of UniProt P46087 (P46087 whole entry, looked up): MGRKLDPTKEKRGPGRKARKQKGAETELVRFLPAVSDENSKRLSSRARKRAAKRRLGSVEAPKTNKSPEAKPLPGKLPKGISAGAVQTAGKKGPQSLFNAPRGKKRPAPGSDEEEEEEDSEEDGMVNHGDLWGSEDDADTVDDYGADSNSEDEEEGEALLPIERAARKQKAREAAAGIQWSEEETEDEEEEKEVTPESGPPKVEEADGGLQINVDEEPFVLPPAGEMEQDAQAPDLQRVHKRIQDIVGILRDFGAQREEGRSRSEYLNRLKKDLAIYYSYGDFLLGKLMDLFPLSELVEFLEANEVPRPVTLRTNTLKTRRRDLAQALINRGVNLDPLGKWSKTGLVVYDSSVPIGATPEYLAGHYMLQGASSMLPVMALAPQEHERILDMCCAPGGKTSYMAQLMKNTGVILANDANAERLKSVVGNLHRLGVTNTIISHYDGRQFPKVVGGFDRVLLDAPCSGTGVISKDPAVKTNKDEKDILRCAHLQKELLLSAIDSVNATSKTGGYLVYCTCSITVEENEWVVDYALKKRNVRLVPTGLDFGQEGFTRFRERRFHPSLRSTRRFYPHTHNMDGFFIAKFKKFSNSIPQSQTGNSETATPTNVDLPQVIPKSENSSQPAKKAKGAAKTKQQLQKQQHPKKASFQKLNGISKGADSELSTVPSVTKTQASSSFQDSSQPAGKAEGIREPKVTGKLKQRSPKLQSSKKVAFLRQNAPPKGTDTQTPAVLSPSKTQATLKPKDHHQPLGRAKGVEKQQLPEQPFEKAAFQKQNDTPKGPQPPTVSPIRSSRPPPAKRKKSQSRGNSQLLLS
Chain of UniProt Q96I59 (Q96I59 whole entry, looked up): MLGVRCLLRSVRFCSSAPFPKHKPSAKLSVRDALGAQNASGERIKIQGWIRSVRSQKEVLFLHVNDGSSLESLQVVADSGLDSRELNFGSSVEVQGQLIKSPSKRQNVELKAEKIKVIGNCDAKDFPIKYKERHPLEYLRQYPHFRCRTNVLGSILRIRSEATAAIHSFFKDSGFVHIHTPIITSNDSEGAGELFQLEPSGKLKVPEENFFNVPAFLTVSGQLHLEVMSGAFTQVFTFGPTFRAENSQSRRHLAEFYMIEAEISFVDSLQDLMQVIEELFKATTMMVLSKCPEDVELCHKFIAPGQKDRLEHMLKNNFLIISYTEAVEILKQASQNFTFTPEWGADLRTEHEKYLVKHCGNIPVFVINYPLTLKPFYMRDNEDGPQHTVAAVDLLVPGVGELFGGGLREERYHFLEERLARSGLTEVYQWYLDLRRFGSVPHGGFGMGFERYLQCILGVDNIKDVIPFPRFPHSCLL
Chain of UniProt Q9HCE1 (Q9HCE1 whole entry, looked up): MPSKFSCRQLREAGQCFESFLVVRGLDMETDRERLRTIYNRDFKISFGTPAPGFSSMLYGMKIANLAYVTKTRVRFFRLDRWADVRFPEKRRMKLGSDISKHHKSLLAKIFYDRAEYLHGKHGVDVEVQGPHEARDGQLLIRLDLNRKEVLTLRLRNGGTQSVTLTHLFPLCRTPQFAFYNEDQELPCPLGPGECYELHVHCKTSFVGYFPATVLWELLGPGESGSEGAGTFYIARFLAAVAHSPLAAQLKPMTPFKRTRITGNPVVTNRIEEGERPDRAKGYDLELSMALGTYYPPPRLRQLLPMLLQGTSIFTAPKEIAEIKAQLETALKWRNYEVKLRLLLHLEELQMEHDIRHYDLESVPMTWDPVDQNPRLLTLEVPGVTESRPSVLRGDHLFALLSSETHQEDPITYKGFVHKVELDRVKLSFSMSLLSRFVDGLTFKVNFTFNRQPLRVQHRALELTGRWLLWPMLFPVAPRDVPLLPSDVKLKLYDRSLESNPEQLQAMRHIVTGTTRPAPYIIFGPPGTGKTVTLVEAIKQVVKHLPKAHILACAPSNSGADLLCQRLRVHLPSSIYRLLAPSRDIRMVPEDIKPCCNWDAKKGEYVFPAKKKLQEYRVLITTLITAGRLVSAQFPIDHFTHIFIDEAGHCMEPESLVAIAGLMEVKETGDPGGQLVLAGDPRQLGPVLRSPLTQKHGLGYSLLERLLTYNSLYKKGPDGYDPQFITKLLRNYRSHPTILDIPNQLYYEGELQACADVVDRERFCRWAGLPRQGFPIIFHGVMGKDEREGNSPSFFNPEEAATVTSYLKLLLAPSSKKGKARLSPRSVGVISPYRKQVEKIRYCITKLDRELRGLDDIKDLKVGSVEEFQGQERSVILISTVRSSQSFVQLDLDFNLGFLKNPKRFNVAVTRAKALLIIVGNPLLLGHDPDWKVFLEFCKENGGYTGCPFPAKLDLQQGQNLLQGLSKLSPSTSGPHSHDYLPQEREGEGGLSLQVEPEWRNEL
Chain of UniProt P49116 (P49116 whole entry, looked up): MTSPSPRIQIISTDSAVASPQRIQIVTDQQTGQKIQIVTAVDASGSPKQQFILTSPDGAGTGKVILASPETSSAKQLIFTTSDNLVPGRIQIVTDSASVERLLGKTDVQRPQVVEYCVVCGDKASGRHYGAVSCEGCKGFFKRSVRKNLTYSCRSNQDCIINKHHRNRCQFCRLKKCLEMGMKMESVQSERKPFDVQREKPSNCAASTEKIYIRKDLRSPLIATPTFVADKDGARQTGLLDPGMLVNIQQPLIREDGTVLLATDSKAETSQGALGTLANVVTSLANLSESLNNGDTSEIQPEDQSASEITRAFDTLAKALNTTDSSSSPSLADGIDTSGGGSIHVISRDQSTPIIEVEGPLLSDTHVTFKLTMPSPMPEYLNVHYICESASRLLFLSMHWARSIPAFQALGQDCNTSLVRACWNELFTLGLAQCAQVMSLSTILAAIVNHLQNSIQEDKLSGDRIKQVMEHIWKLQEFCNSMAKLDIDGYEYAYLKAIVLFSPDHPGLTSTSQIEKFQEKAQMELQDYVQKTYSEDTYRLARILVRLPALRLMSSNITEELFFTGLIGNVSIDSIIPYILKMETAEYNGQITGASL
Chain of UniProt Q9BZF1 (Q9BZF1 whole entry, looked up): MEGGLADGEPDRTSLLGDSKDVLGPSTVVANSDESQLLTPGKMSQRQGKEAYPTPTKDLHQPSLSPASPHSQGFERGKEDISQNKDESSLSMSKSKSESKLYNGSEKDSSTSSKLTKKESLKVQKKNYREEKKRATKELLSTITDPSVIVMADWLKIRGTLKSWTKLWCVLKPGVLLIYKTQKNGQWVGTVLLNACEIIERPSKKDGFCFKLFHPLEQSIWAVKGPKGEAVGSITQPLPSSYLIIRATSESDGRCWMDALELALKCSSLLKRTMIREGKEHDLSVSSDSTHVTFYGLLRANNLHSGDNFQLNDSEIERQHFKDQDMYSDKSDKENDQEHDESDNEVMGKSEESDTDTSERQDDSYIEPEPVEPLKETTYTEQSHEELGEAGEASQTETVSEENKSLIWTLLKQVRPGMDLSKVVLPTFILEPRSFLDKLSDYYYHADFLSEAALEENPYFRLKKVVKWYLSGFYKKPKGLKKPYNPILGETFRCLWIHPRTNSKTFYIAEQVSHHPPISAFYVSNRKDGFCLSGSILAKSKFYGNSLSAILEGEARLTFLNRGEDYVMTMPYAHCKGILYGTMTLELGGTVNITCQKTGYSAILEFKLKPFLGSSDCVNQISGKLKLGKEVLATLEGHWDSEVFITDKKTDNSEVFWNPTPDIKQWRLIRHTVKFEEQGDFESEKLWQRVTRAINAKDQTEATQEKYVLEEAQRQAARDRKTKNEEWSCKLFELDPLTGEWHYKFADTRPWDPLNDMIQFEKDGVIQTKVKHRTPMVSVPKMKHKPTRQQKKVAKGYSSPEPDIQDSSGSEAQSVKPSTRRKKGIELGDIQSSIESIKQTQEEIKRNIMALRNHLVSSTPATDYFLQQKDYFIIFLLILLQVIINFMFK
Chain of UniProt Q96DE0 (Q96DE0 whole entry, looked up): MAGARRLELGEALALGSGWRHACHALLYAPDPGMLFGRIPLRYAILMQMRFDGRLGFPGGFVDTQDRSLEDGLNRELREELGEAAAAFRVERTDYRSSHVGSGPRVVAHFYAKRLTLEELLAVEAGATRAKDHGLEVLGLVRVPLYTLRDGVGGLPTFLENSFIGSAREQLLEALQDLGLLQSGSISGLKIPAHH

Target | log2 fold change [1] | log2 fold change (crizotinib) | log2 fold change [2] | log2 fold change [3] | log2 fold change (duvelisib) | log2 fold change (gandotinib) | log2 fold change (tozasertib) | log2 fold change [4] | log2 fold change (doramapimod) | log2 fold change (ispinesib) | log2 fold change (bafetinib) | log2 fold change [5] | log2 fold change (nilotinib) | log2 fold change [6] | log2 fold change (dasatinib) | log2 fold change [7] | log2 fold change [8] | log2 fold change [9] | log2 fold change (tipifarnib) | log2 fold change (mubritinib)
NUDT16 (UniProt Q96DE0) | 0.054 | 0.052 | 0.042 | -0.169 | 0.045 | 0.063 | -0.011 | 0 | -0.034 | 0.067 | -0.044 | -0.035 | 0 | 0.015 | 0.058 | -0.049 | 0.107 | 0.019 | -0.02 | 0.049
MINK1 (UniProt Q8N4C8) | 0.032 | -0.207 | -0.038 | -0.067 | 0.022 | -0.024 | -0.149 | 0.073 | -0.035 | -0.032 | -0.031 | -0.04 | -0.025 | -0.062 | -0.222 (active) | -0.09 | 0.02 | -0.042 | 0.018 | 0.014
OSTM1 (UniProt Q86WC4) | -0.014 | -0.244 | 0.028 | -0.021 | -0.017 | -0.225 | -0.003 | -0.033 | 0.041 | -0.308 (active) | -0.208 | 0.091 | 0.044 | 0.017 | -0.086 | -0.068 | 0.076 | 0.029 | 0.008 | -0.048
NOP2 isoform 4 (UniProt P46087) | 0 | -0.127 | -0.25 | 0.673 | -0.166 | 0.231 | 0.084 | -0.022 | 0.219 | 0.163 | 0.274 | -0.065 | 0.111 | 0.066 | 0.344 | 0.096 | -0.568 | -0.319 | 0.214 | -0.304
NDUFB10 (UniProt O96000) | 0.024 | -0.025 | 0.012 | 0.027 | 0.023 | -0.029 | -0.002 | 0.024 | 0.003 | -0.073 | -0.105 | -0.11 | -0.02 | 0.026 | -0.011 | -0.021 | 0.015 | 0.081 | 0.044 | 0.019
NEU1 (UniProt Q99519) | -0.005 | -0.365 (active) | -0.15 | 0.029 | 0.06 | -0.056 | -0.015 | -0.008 | 0.155 | -0.319 (active) | -0.212 | 0.171 | -0.051 | -0.009 | 0.019 | -0.147 | -0.04 | 0.01 | 0.072 | -0.031
NR2C2 isoform 2 (UniProt P49116) | 0.016 | 0.063 | 0.054 | -0.076 | 0.066 | -0.047 | 0.081 | 0.022 | 0.011 | 0.009 | -0.093 | 0.027 | -0.033 | -0.091 | -0.026 | 0.021 | -0.003 | -0.038 | -0.184 | 0.026
MPP1 (UniProt Q00013) | 0.064 | -0.092 | 0.05 | 0.001 | 0.007 | -0.073 | -0.022 | 0.061 | 0.023 | -0.108 | 0.043 | 0.035 | 0.073 | -0.179 | -0.086 | -0.019 | 0.047 | -0.023 | -0.04 | 0.034
NSUN2 (UniProt Q08J23) | -0.107 | -0.034 | 0.031 | 0.008 | -0.077 | -0.151 | 0.065 | 0.053 | 0.067 | -0.098 | -0.059 | 0.056 | -0.038 | -0.271 | -0.146 | -0.222 | -0.034 | -0.053 | -0.033 | -0.045
NEDD4 isoform 4 (UniProt P46934) | -0.05 | -0.081 | 0.095 | -0.039 | -0.006 | -0.061 | 0.093 | -0.009 | -0.042 | -0.022 | -0.067 | 0.054 | -0.047 | -0.083 | -0.068 | 0.052 | -0.016 | 0.027 | -0.024 | 0.008
NARS2 (UniProt Q96I59) | 0.038 | -0.099 | 0.125 | -0.061 | 0.037 | 0.02 | -0.051 | -0.028 | -0.009 | -0.401 (active) | -0.108 | 0.034 | -0.063 | 0.069 | -0.05 | 0.005 | 0.084 | 0.047 | -0.004 | -0.009
MOV10 (UniProt Q9HCE1) | -0.086 | 0.032 | -0.258 | 0.254 | -0.059 | 0.239 | 0.01 | -0.023 | 0.103 | -0.093 | 0.068 | 0 | 0.035 | 0.041 | 0.111 | 0.068 | -0.055 | -0.101 | 0.091 | -0.014
OSBPL8 (UniProt Q9BZF1) | 0.019 | -0.179 | -0.043 | 0.219 | -0.207 | -0.105 | 0.089 | 0.103 | 0.078 | -0.433 | 0.182 | 0.049 | 0.295 | -0.086 | 0.066 | -0.047 | -0.225 | -0.093 | -0.117 | 0.108
MT-ND4 (UniProt P03905) | -0.107 | 0.008 | 0.052 | -0.148 | 0.079 | -0.104 | 0.06 | -0.066 | 0 | 0.118 | -0.016 | -0.118 | 0.006 | -0.033 | -0.009 | -0.003 | -0.004 | -0.045 | 0.173 | 0.05
OXA1L (UniProt Q15070) | -0.042 | -0.064 | 0.004 | -0.018 | 0.021 | 0.012 | 0.005 | 0.018 | -0.01 | -0.1 | -0.152 | -0.032 | 0.013 | -0.019 | -0.01 | -0.029 | 0.013 | 0.038 | 0.004 | 0.003
MSTO1 (UniProt Q9BUK6) | -0.014 | -0.081 | 0.09 | 0.025 | 0.009 | -0.003 | 0.02 | 0.009 | 0.027 | -0.053 | -0.03 | 0.028 | -0.057 | 0.033 | -0.174 | -0.005 | 0.064 | 0.037 | -0.096 | 0.011
